# Measured potencies and affinities stand elsewhere. Values without a mark were called inactive.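 The calls were made as follows: active = compounds whose fitted curve of lowered CTGF expression reaches half effect within a set concentration limit; inconclusive = flat moderate drop in CTGF, or unreliable curve fit; inactive = the rest.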
# Experiment: YAP1 overexpression rescue of CTGF inhibition – DLD1 cells, RT-qPCR, cherry-pick, mechanism study for YAP1 pathway inhibitor project, dose response (AID 1053127)
# Conditions: DLD1 YAP1-overexpressing, CTGF mRNA qPCR, 24 h; series mostly up to 26 µM; CTGF fold change (delta-delta-Ct), lower = inhibition: at the top concentration
row,Compound,"CTGF fold change (delta-delta-Ct), lower = inhibition"
1,O=C(Cc1ccncc1)N1CCCCN2[C@H](C1)[C@@H](c1ccc(C#Cc3ccccc3F)cc1)[C@@H]2CO,1.19 unspecified
2,COc1cccc(-c2ccc([C@@H]3[C@H]4CN(C(=O)Cc5ccncc5)CCCCN4[C@H]3CO)cc2)c1,1.96 unspecified
3,COc1cccc(-c2ccc([C@@H]3[C@@H](CO)N4CCCCN(C(=O)Cc5ccncc5)C[C@H]34)cc2)c1,1.2 unspecified
4,O=C(Cc1ccncc1)N1CCCCN2[C@@H](CO)[C@H](c3ccc(C#Cc4ccccc4F)cc3)[C@@H]2C1,0.964 unspecified
5,COc1cccc(-c2ccc([C@H]3[C@H](CO)N4CCCCN(C(=O)Cc5ccncc5)C[C@@H]34)cc2)c1,1.02 unspecified
6,O=C(Cc1ccncc1)N1CCCCN2[C@H](CO)[C@H](c3ccc(C#Cc4ccccc4F)cc3)[C@H]2C1,1.12 unspecified
7,COc1cccc(-c2ccc([C@H]3[C@@H](CO)N4CCCCN(C(=O)Cc5ccncc5)C[C@H]34)cc2)c1,1.65 unspecified
8,COc1cccc(-c2ccc([C@H]3[C@@H](CO)N4CCCCN(C(=O)Cc5ccncc5)C[C@@H]34)cc2)c1,1.26 unspecified
9,COc1cccc(-c2ccc([C@@H]3[C@H](CO)N4CCCCN(C(=O)Cc5ccncc5)C[C@@H]34)cc2)c1,0.988 unspecified
10,O=C(Cc1ccncc1)N1CCCCN2[C@@H](CO)[C@@H](c3ccc(C#Cc4ccccc4F)cc3)[C@@H]2C1,0.849 unspecified [at 23.5 µM]
